From PubChem BioAssay AID602192 (The Scripps Research Institute Molecular Screening Center, 2012)
About 750 (31%) of roughly 2,400 compounds were called active. Only a sample is shown. A number with no mark means an inactive call.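 Rule for the calls: active = mean activation across replicates above the hit cutoff set in the earlier primary screen (cut at about 8% in these data); inactive = the rest.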

The molecules below were run against Melanocortin receptor 4 (Homo sapiens) (UniProt P32245) (assay: activators of MC4R arrestin recruitment – cell-based, luminescence, U2OS, confirmation (AID 602192)). Conditions: U2OS MC4R beta-arrestin recruitment, at 8.9 µM, active compounds read high, scaled DMSO 0%, Melanotan II 100%.
Sequence of Melanocortin receptor 4 (Homo sapiens) (P32245 whole entry, looked up): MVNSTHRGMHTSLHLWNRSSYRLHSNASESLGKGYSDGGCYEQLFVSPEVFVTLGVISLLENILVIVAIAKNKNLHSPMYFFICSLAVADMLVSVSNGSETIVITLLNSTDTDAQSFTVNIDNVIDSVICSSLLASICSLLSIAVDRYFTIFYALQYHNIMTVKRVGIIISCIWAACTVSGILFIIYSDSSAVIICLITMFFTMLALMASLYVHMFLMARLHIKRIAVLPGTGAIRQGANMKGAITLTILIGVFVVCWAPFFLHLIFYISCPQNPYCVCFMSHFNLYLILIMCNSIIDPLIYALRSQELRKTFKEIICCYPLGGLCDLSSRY
In the case of `S=C(NCCCc1cnc[nH]1)NCCCN(Cc1ccc(Cl)c(Cl)c1)c1ccc(Br)cn1`, the activation is reported as 12.9% (active).
For `CCN(CC)S(=O)(=O)c1ccc(C)c(NC(=O)COc2ccc(Br)cc2Cl)c1`, the activation was 12.9% (active).
`COC(=O)c1sccc1NC(=O)CCC1CCCC1` gave an activation of 0.35%.
Work on `COc1ccc(C(=O)n2nc(-c3ccc(C)cc3)nc2N)cc1OC` yielded an activation of 0.77%.
`CC(=O)Nc1cc(-c2ccccc2F)cn2c(-c3cccc(C(F)(F)F)c3)cnc12` was tested, and the activation was 19% (active).
Work on `CCN(CC)c1ccc(C(=O)N/N=C/c2ccc(N3CCOCC3)cc2)cc1` yielded an activation of 3.23%.
Work on `Cc1cc(OCc2cc(C(=O)NCc3cc(C(C)C)no3)no2)cc(C)c1Cl` yielded an activation of -1.7%.
`O=C(NC(=S)Nc1cccc2c(O)cccc12)c1cccc(Br)c1` was tested, and the activation was 14.4% (active).
For `O=C(CCCN1C(=O)/C(=C/c2cccs2)SC1=S)Nc1ccc(O)cc1`, the activation was 11.8% (active).
`COC(=O)c1c(C)[nH]c(C(=O)/C=C/c2ccc(Cl)cc2)c1C` was tested, and the activation was 2.58%.
`COc1ccc(S(=O)(=O)N/N=C\c2ccc(OC)c(COc3ccc(C)cc3[N+](=O)[O-])c2)cc1` showed an activation of 1.84%.
`COc1ccc(CC(N)c2csc(NC(=O)NC(c3ccccc3)c3ccccc3)n2)cc1` (configuration not stated) was tested, and the activation was 17.4% (active).
With `CN(C)CCCN(C(=O)c1ccc(S(=O)(=O)N2CCCCCC2)cc1)c1nc2ccc(Br)cc2s1` the activation was 15.3% (active).
With `CCCCCCCCCCOC(=O)Cn1c(COc2ccc(C)cc2)[n+](C)c2ccccc21` the activation was 29.9% (active).
With `Cc1ccc(NC(=O)Nc2ccccc2)c(Br)c1` the activation was 3.05%.
`Fc1ccccc1/C=N/Nc1cc(N2CCCCC2)ncn1` showed an activation of -2.37%.
With `O=C(CCCCCN1C(=O)c2cccc3cccc(c23)C1=O)NCc1ccco1` the activation was 6.44%.
`CCCCNc1c(-c2cccc(Sc3ccc(OC)cc3)c2)nc2ccccn12` gave an activation of 5.36%.
`O=C(CCCN1C(=O)/C(=C\c2ccco2)SC1=S)Nc1cccc2ccccc12` was tested, and the activation was -0.83%.
With `O=C(NC(c1ccc(-c2ccccc2)cc1)c1cnccn1)C1CCN(CCOc2ccc(Cl)cc2Cl)CC1` (configuration not stated) the activation was 7.32%.
`O=C(Cn1cnc2c(nnn2-c2ccccc2)c1=O)N1CCC(Cc2ccccc2)CC1` gave an activation of 5%.
In the case of `O=C(N/N=C/c1ccc(OC(=O)c2ccccc2Cl)cc1)c1ccc(O)cc1`, the activation is reported as 10.9% (active).
With `COc1ccc(Nc2ncnc3sc(-c4ccccc4)cc23)c(OC)c1` the activation was 5.2%.
With `COc1ccc(C)c(Cn2c(-c3nonc3N)nc3ccccc32)c1` the activation was -0.25%.
Work on `COc1ccc(Cn2c(C)c(C)c(C#N)c2NC(=O)Nc2ccc(F)cc2)cc1` yielded an activation of 2.83%.
`Cc1ccc(CCC(=O)Nc2ncc(Cc3cc(Cl)ccc3Cl)s2)o1` was tested, and the activation was 15.2% (active).
In the case of `COCCN(CCOC)S(=O)(=O)c1ccc(C(=O)Nc2nc3c(s2)CCc2ccccc2-3)cc1`, the activation is reported as 0.54%.
For `COc1cccc(-c2cnc3c(NC(C)=O)cc(-c4cc(F)ccc4OC)cn23)c1`, the activation was 27.2% (active).
`CC(=O)c1cccc(-c2cnc3c(NC=O)cc(-c4ccc(N(C)C)cc4)cn23)c1` was tested, and the activation was 17.7% (active).
Work on `Cc1ccc2nc(-c3ccncc3)cc(C(=O)Nc3ccc(OC(F)F)cc3)c2c1` yielded an activation of 1.63%.
With `O=C(/C=C/c1c(Cl)cccc1Cl)NCc1ccccc1` the activation was -0.28%.
For `COc1ccc(C(N)c2csc(NC(=O)Nc3cccc(C(F)(F)F)c3)n2)cc1` (configuration not stated), the activation was 11.5% (active).
`Cc1ccc([C@H]2C[C@H](O)[C@@H](n3cc(COC(=O)c4ccccc4)nn3)CN2C(=O)C2CCCCC2)cc1` gave an activation of 1.84%.
Work on `Cc1ccc(S(=O)(=O)NCCC(=O)Nc2ccc(C)c(Cl)c2)cc1C` yielded an activation of 3.25%.
`O=C(NCCc1c[nH]c2ccc(Cl)cc12)c1ccc([N+](=O)[O-])cc1` was tested, and the activation was 3.47%.
`Clc1ccccc1Nc1nc(NCc2cccs2)nc2ccsc12` gave an activation of 2.53%.
In the case of `CCOC(=O)c1nn(-c2ccccc2F)c2nc(Nc3ccccc3)cc(=O)n12`, the activation is reported as 2.15%.
In the case of `Cc1ccccc1NC(=O)c1ccc(COc2ccc3c(C)cc(=O)oc3c2)cc1`, the activation is reported as 28.2% (active).
Molecule `O=C(OC12CC3CC(CC(C3)C1)C2)c1ccc(NCc2cc(O)ccc2O)cc1` has an activation of 5.55%.
With `COc1ccc2sc(-c3ccc(S(C)(=O)=O)cc3)c(C#Cc3cncn3C)c2c1` the activation was 27.1% (active).
`O=C(CSc1ccccc1)Nc1nnc(/C=C/c2ccccc2)s1` was tested, and the activation was 32.6% (active).
With `O=C(c1cc(-c2cccc(O)c2)on1)N1CCc2ccccc2C1` the activation was -1.12%.
Molecule `CCCCN1CC(C)(C)[C@H](CC(=O)Nc2ccc(Br)cc2)C1=O` has an activation of 1.84%.
`CCc1ccc2c(c1)cc(CN(C(=S)Nc1ccccc1Cl)C1CC1)c1nnnn12` gave an activation of 0.41%.
Molecule `O=C(Nc1sc2c(c1-c1nc3ccccc3[nH]1)CCCC2)C1CC1` has an activation of 6.22%.
`Cc1ccc(Nc2nnc(SCc3ccccc3)s2)cc1` was tested, and the activation was 9.35% (active).
`Cc1ccc(Sc2ccc(NC(=O)c3ccc(F)cc3)cc2C#N)cc1` gave an activation of 2.18%.
In the case of `COc1ccc(-c2cc(NC=O)c3ncc(-c4ccccc4)n3c2)cc1OC`, the activation is reported as 17.6% (active).
`CCCOc1ccc(C(=O)C(CCC(CNCC)C(=O)c2ccc(OCCC)cc2)CNCC)cc1` (configuration not stated) was tested, and the activation was 47% (active).
Molecule `Cc1ccc(-c2csc(NC(=O)Cn3[nH]c(=O)c4ccccc4c3=O)n2)cc1` has an activation of 2.98%.
In the case of `CC(=O)Nc1cc(-c2ccccc2N(C)C)cn2c(-c3ccc(F)c(Cl)c3)cnc12`, the activation is reported as 26% (active).
Molecule `C=CCn1c(SCC(=O)c2ccc(Br)cc2)nnc1C(C)NC(=O)Cc1ccc(OC)cc1` (configuration not stated) has an activation of 3.84%.
With `COc1cccc(NC(=S)NC(=O)c2c(Cl)c(C)nn2C)c1` the activation was 0.75%.
With `COc1ccc(/C=N/NC(=O)Nc2ccc3nsnc3c2)c(OC)c1` the activation was -0.12%.
In the case of `COCCNc1nc(Nc2ccccc2Cl)c2sc(-c3ccccc3)cc2n1`, the activation is reported as 11.8% (active).
`O=C(OCc1cn(-c2ccc(Cl)c(Cl)c2)nn1)c1ccccc1Cl` showed an activation of -2.69%.
`N#CCC(=O)N/N=C/c1cn(Cc2ccc3ccccc3c2)c2ccccc12` showed an activation of 2.4%.
